Test results as given in PubChem BioAssay (EPA / NIEHS).
Inconclusive results are not listed. Calls of active or inactive are those of the source. How the source made its calls: active means hit-call score of the fitted dose curve at least 0.9, where 1 is the maximum; inconclusive means response in the unintended direction; inactive means score below 0.9.

Target: human Neonicotinoid receptor (NNR), CHRNA2 (gene 1135) (UniProt Q15822)
Assay: NVS_LGIC_hNNR_NBungSens: NovaScreen (NVS) Ligand-Gated Ion Channel Assay for human Neonicotinoid receptor (NNR) (AID 2283313)
In short: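 Radioligand displacement on human neuroblastoma membranes, 2 h, filter-based scintillation counting. Primary screen in duplicate at 25 uM; chemicals passing threshold (e.g. 30% inhibition) run singleton concentration-response to 50 uM; loss of binding fitted versus DMSO.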

human Neonicotinoid receptor (NNR), CHRNA2 (gene 1135), sequence (Q15822 whole entry, looked up): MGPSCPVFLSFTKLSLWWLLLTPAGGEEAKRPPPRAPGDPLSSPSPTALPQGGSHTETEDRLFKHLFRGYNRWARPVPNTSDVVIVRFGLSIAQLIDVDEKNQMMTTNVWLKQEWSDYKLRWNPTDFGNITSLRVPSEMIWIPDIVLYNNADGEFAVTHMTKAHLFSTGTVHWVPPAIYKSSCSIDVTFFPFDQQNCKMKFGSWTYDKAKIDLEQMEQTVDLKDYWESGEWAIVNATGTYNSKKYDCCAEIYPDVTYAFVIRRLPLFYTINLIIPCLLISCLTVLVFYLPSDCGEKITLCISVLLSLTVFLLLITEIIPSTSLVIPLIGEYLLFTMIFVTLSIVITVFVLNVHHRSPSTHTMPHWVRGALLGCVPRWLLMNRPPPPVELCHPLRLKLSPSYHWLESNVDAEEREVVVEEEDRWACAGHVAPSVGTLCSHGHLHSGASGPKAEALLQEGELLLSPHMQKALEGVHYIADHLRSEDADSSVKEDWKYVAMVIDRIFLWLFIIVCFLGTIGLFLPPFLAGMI

Structure (SMILES)	outcome	AC50
Cc1ccc(N=CN(C)C=Nc2ccc(C)cc2C)c(C)c1	inactive	–
N#CN=C1SCCN1Cc1ccc(Cl)nc1	–	4.45 µM (active)
CC1(C)C(C=C(Cl)Cl)C1C(=O)OC(C#N)c1cccc(Oc2ccccc2)c1 (stereo not given)	–	25 µM (active)
CN/C(=N\[N+](=O)[O-])NCc1cnc(Cl)s1	–	10.1 µM (active)

Target: rat Somatostatin Receptor (SST), Sstr1 (gene 25033) (UniProt P28646)
Assay: NVS_GPCR_rSST: NovaScreen (NVS) G Protein-Coupled Receptor Assay for rat Somatostatin Receptor (SST) (AID 2283314)
In short: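 Rat forebrain membranes; radioligand displacement read by filter-based scintillation counting 1 h after dosing. Primary screen in duplicate at 25 uM. Actives (e.g., 30% inhibition) were rerun as concentration-response to 50 uM max and fitted against DMSO.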

rat Somatostatin Receptor (SST), Sstr1 (gene 25033), sequence (P28646 whole entry, looked up): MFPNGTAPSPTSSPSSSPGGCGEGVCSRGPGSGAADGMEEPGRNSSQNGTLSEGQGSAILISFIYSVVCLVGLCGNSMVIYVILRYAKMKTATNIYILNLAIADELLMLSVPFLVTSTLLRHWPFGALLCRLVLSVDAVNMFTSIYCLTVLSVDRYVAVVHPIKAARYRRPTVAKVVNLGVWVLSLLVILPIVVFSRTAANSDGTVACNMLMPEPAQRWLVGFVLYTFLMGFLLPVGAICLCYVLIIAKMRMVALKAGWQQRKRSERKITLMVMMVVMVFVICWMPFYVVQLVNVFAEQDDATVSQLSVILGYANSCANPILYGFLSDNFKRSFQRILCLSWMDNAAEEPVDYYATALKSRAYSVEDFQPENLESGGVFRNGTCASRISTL

Structure (SMILES)	AC50
CCOP(=O)(OCC)Oc1nc(Cl)c(Cl)cc1Cl	6.64 µM (active)
O=C1C2CC=CCC2C(=O)N1SC(Cl)(Cl)Cl (stereo not given)	5.93 µM (active)
CCOC(=O)C(C)OC(=O)c1cc(Oc2ccc(C(F)(F)F)cc2Cl)ccc1[N+](=O)[O-] (stereo not given)	41.1 µM (active)

Target: rat Neonicotinoid receptor (NNR), Chrna7 (gene 25302) (UniProt Q05941)
Assay: NVS_LGIC_rNNR_BungSens: NovaScreen (NVS) Ligand-Gated Ion Channel Assay for rat Neonicotinoid receptor (NNR) (AID 2283315)
In short: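 Radioligand displacement binding on rat cortical membranes, 2.5 h incubation, filtration and scintillation counting. Loss of specific binding fitted relative to DMSO.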

rat Neonicotinoid receptor (NNR), Chrna7 (gene 25302), sequence (Q05941 whole entry, looked up): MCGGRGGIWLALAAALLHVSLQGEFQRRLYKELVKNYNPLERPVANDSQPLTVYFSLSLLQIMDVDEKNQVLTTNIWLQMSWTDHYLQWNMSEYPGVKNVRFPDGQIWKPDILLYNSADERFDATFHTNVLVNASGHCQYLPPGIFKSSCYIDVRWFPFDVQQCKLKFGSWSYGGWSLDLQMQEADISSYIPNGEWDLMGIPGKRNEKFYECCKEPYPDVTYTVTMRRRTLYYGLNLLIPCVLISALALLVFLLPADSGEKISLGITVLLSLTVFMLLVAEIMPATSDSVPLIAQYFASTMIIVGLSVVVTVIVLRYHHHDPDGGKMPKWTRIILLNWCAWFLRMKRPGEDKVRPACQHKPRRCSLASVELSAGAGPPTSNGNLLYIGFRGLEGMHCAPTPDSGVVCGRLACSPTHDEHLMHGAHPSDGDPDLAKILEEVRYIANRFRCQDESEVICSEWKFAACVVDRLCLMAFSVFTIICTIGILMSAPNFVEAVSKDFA

Structure (SMILES)	AC50	outcome
N#CN=C1SCCN1Cc1ccc(Cl)nc1	5.39 µM (active)	–
COC(=O)N(C(=O)N1CO[C@@]2(C(=O)OC)Cc3cc(Cl)ccc3C2=N1)c1ccc(OC(F)(F)F)cc1	–	inactive
CN/C(=N\[N+](=O)[O-])NCc1cnc(Cl)s1	25 µM (active)	–
